According to PubChem BioAssay AID2732 (Emory University Molecular Libraries Screening Center, 2010):
“And” between values parts separate entries of the source, which are not always exact repeats. Equal entries are not always repeated. The whole screen tested about 220,000 compounds, of which about 8,200 (3.7%) were called active. This is one part of a sample in which actives are shown more often than they occur.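 Rule for the calls: active = compounds that reduced the stress-induced luciferase reporter signal by more than about 70% of percent inhibition (limit read from the data); inactive = the rest.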

assay: inhibitors of CHOP promoter induction, primary screen, cell-based, unfolded protein response, luciferase reporter (AID 2732); conditions: CHO-K1 CHOP-promoter luciferase, tunicamycin-induced, 15-18 h; at 10 µM; active compounds read high;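 note: 0% = tunicamycin plus vehicle and 100% = wells without tunicamycin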

| SMILES | inhibition |
| --- | --- |
| CC1CCc2sc(C(=O)N/N=C/C3CCCCC3)cc2C1 (configuration not stated) | 71.4% (active) |
| CCc1ccc(NC(=O)Cn2nc(C)c([N+](=O)[O-])c2C)cc1 | 14.9% (inactive) |
| Cc1cc(C)cc(N(CC(=O)NCC2CCCO2)S(=O)(=O)c2c(C)noc2C)c1 (configuration not stated) | 23.4% (inactive) |
| S=C(NCCc1ccccc1)Nc1ccccc1 | -23.1% (inactive) |
| C=CCC1(C#N)C(=S)NC(C)=C(C(=O)OCC)C1c1ccccc1 (configuration not stated) | 8.99% (inactive) |
| Cc1cccc(OCc2nnc(SCc3nc4cc(C(F)(F)F)ccc4c(=O)[nH]3)o2)c1 | 104% (active) |
| O=C(NC1CC1)C1=C[C@H](c2c[nH]c3ccccc23)C[C@H](OCc2ccc(CO)cc2)O1 | 0.14% (inactive) |
| O=c1[nH]c(SCc2cccc(F)c2)nc2ccccc12 | 8.81% (inactive) |
| Cn1c(SCC(=O)Nc2ccc(Br)cc2F)nnc1-c1ccco1 | 24.1% (inactive) |
| O=S(=O)(c1ccc(F)cc1)N1CCN(Cc2ccccc2C(F)(F)F)CC1 | 88% (active) |
| Fc1cccc2ncnc(OCc3ccccc3)c12 | -2.5% (inactive) |
| COc1ccc2oc(=O)c(C(=O)N3CCN(c4ccccc4F)CC3)cc2c1 | 25.2% (inactive) |
| Cn1cccc1/C=N/NC(=O)CNc1cccc2ccccc12 | 10.8% (inactive) |
| S=c1[nH]nc(-c2ccco2)n1/N=C/c1ccccc1 | 13.8% (inactive) |
| Cc1nc(-c2ccccc2)sc1-c1nnc(C2CC2)o1 | -9.64% (inactive) |
| Cc1ccc2nc(-c3ccc(SCC(=O)Nc4cc(C)on4)nc3)[nH]c2c1 | 91.1% (active) |
| Cc1ccc(C(=O)C[n+]2cc(-c3ccccc3)n3c2CCCCC3)cc1 | -15.7% (inactive) and 24.3% (inactive) |
| CCNCc1cc2cc(C)ccc2[nH]c1=O | -7.23% (inactive) |
| Nc1nc(Nc2ccccc2)nc(NCCO)c1[N+](=O)[O-] | -4.79% (inactive) |
| COc1cccc(Nc2nc(N)c([N+](=O)[O-])c(NCc3ccco3)n2)c1 | 38.9% (inactive) |
| O=C(NC(=O)N1CCSCC1)c1c(Cl)cccc1Cl | 12.1% (inactive) |
| C=CCNC(=S)NNC(=O)c1cc(Cl)ccc1OC | -7.01% (inactive) |
| CCN(CC)CCn1c(N)c(S(=O)(=O)c2ccccc2)c2nc3ccccc3nc21 | -7.46% (inactive) |
| Cc1nn(-c2ccccc2)c(C)c1C(=O)OCC(=O)NC(=O)NC1CCCCC1 | 71.2% (active) |
| Cc1ccc(S(=O)(=O)NC(=O)N2CCCN(Cc3ccc(F)cc3)CC2)cc1 | 9.07% (inactive) |

| SMILES | inhibition |
| --- | --- |
| O=c1oc(-c2ccccc2NS(=O)(=O)c2ccc(Cl)cc2)nc2ccccc12 | 21% (inactive) |
| Cn1c2ccccc2c(=O)c2c(=O)n(Cc3ccco3)c(COc3ccccc3)nc21 | -34.3% (inactive) |
| O=C(Nc1ccc2c(c1)C(=O)OC2)Nc1cccc2ccccc12 | 90.2% (active) |
| Cc1cc2cc(CN(Cc3cccs3)Cc3nnnn3CC3CCCO3)c(=O)[nH]c2cc1C (configuration not stated) | 20.8% (inactive) |
| COc1ccc(C(=O)Nc2ncc3c(n2)-c2ccccc2CC3)cc1 | -1.8% (inactive) |
| FC(F)(F)c1cccc(NC(=S)Nc2cccc(Cl)c2)c1 | 87.2% (active) |
| Cc1nnc2n1N=C(c1ccc3c(c1)NC(=O)CO3)CS2 | 8.13% (inactive) |
| NC(=O)C1(C(N)=O)OC1c1ccc(Cl)cc1Cl (configuration not stated) | -9.68% (inactive) |
| CCCCCOC(=O)NCCOC(=O)Nc1ccc(C(=O)OCC)cc1 | 83.8% (active) |
| Cc1ccc(-n2ncc3c(N4CCN(c5ccc(F)cc5)CC4)ncnc32)c(C)c1 | 83.8% (active) |
| CCOC(=O)c1c(NC(=O)CSc2nnc(CNc3ccc(C)cc3C)o2)sc(C)c1C | 80.7% (active) |
| CC1(C)C=C2[C@H]3CC[C@@H]4[C@@]5(C)CCC(=O)C(C)(C)[C@@H]5CC[C@@]4(C)[C@]3(C)CC[C@@]2(C(=O)O)CC1 | 95% (active) |
| Cc1ccc(Nc2ccc(C(N)=O)cc2[N+](=O)[O-])cc1 | 21.8% (inactive) |
| COCc1cc(=O)oc2cc(NS(=O)(=O)c3ccc(C)cc3)ccc12 | 9.01% (inactive) |
| Oc1ccc(-c2nnc(Nc3ccccc3)c3ccccc23)cc1 | 34.9% (inactive) |
| Cc1ccc(N2C(=O)CC(N3CCSCC3)C2=O)c(C)c1 (configuration not stated) | 19.1% (inactive) |
| CC(=O)Nc1nonc1-c1nc2ccccc2n1Cc1ccccn1 | 33.7% (inactive) |
| COc1ccc(CCNC(=O)C(=O)Nc2ccc3nc4n(c(=O)c3c2)CCCCC4)cc1OC | 8.36% (inactive) |
| CCN(CC)CCCN=C(N)N | 3.64% (inactive) |
| Cc1nnc(N/N=C/c2cccs2)[nH]c1=O | 10.9% (inactive) |
| COc1ccccc1NC(=O)c1cc(Cl)nc2ccccc12 | 11.8% (inactive) |
| Fc1ccc(Nc2nnns2)cc1 | 3.88% (inactive) |
| Cc1ccc(NC(=S)NC(NC(=O)Cc2cccc3ccccc23)C(Cl)(Cl)Cl)cc1 (configuration not stated) | 110% (active) |
| O=C(N/N=C/c1cccc([N+](=O)[O-])c1)c1ccncc1 | 5.76% (inactive) |
| O=S(=O)(c1ccc(Br)cc1)c1nc(-c2ccccc2)oc1NCc1cccnc1 | 72.4% (active) |

| SMILES | inhibition |
| --- | --- |
| Cc1ccc(Nc2cc(C)nc3c(C)ccc([N+](=O)[O-])c23)cc1 | 71.4% (active) |
| Cc1ccc(S(=O)(=O)/N=C(/Nc2ccccn2)c2ccc(Cl)cc2)cc1 | 14.2% (inactive) |
| S=c1nc2ccccc2c2nc(-c3cccnc3)[nH]n12 | -22.9% (inactive) |
| COc1ccc(Br)c2c1C(=O)CC2 | 10.2% (inactive) |
| CCCCSc1nnc2c(n1)OC=Nc1ccccc1-2 | -26.6% (inactive) |
| N#Cc1ccc(Oc2ccc(C(F)(F)F)cc2NC(=O)c2ccc(F)cc2)cc1 | 6.42% (inactive) |
| Oc1c(Br)cccc1/C=N/Nc1c(F)c(F)c(F)c(F)c1F | 89.8% (active) |
| COC(=O)c1c(C)oc(C)c1S(=O)(=O)Nc1ccc(C(C)C)cc1 | 8.63% (inactive) |
| CCn1c(=O)c(=O)n(CC)c2cc(S(=O)(=O)N3CCc4ccccc43)ccc21 | 35% (inactive) |
| COc1ccc(S(=O)(=O)Nc2ccc(O)c(Sc3nc4ccccc4s3)c2)cc1 | 13.3% (inactive) |
| Cc1ccc(-c2ccnc3nc(Sc4ncc(C(F)(F)F)cc4Cl)nn23)cc1 | 81.4% (active) |
| CCNc1nc(Oc2ccc(C(=O)OC)cc2)nc(N2CCOCC2)n1 | -6.61% (inactive) |
| COc1ccc(S(=O)(=O)N(CC(=O)N/N=C/c2ccccc2C(=O)O)c2ccccc2OC)cc1 | -10.7% (inactive) |
| Cc1noc(C)c1S(=O)(=O)N1CCCC(C(=O)Nc2nccs2)C1 (configuration not stated) | 11.8% (inactive) |
| CN(C)S(=O)(=O)c1cccc(-c2nn(-c3ccccc3)cc2/C=C2\SC(=S)N(CC(=O)O)C2=O)c1 | 4.39% (inactive) |
| Cc1cc(NC(=O)OC(C)C)ccc1-c1ccc(NC(=O)OC(C)C)cc1C | 25.1% (inactive) |
| COc1ccc(CCNC(=O)CSc2nc(C)nc3c2oc2ccccc23)cc1OC | 5.77% (inactive) |
| C=CCNC(=S)N1CCc2[nH]c3ccccc3c2C1 | 0.96% (inactive) |
| Cc1ccc(-n2c(SCC(=O)Nc3ncc(Cl)cc3Cl)nc3ccccc32)cc1 | 49.5% (inactive) |
| Cc1nc2sc(C(=O)c3ccccc3)c(N)c2c2c1CCCC2 | 0.62% (inactive) |
| COC(=O)[C@H](CC(C)C)NC(=O)N1CCCCC1C (some centres not stated) | 16.1% (inactive) |
| Cc1ccc(C(=O)NCC(=O)OCC(=O)Nc2cccc(S(=O)(=O)N3CCCC3)c2)cc1C | -17.8% (inactive) |
| O=C1N/C(=C/c2cccn2-c2ccccc2)C(=O)N1c1cccc(Cl)c1 | 86.8% (active) |
| Nc1ccc(N=Nc2ccccc2Cl)c(N)n1 | -4.49% (inactive) |
| CCOC(=O)c1c(NC(=O)CSc2nnc(Cc3csc(N)n3)n2C)sc(C)c1C | 4.17% (inactive) |

| SMILES | inhibition |
| --- | --- |
| Cc1cc2nc3c(=O)n(Cc4ccccc4)c(=O)[nH]c3nc2cc1N | 3.92% (inactive) |
| CC(C)NC(=O)c1ccc(Cl)cc1Cl | 12.1% (inactive) |
| COc1ccc(OC)c(C(=O)c2ccc(Cl)cc2)c1 | 9.86% (inactive) |
| Cc1ccc(SCCC(=O)OCC(=O)Nc2ncc(Cl)cc2Cl)cc1 | 82% (active) |
| CCOC(=O)CN/C=C(\C#N)c1ccc(F)cc1 | -6.58% (inactive) |
| Cc1cc(N2CCN(C)CC2)nc2ccc(NC(=S)N3CCOCC3)cc12 | 2.29% (inactive) |
| COc1ccc2c(c1)C(=C(C#N)C#N)C(=O)N2CCc1ccccc1 | -16.5% (inactive) |
| CC(C)CN(CC(C)C)CC(O)CN(c1ccccc1)S(=O)(=O)c1ccccc1[N+](=O)[O-] (configuration not stated) | 6.94% (inactive) |
| Cc1ccc2nc(Nc3ccccc3O)nc(-c3ccccc3)c2c1 | 85.7% (active) |
| Cc1ccc(/C=C/C(=O)O)cc1S(=O)(=O)N1CCC(Cc2ccccc2)CC1 | -11.4% (inactive) |
| CCCN(CCC)S(=O)(=O)c1ccc(C(=O)N2CC3CCC(CC3)C2)cc1 | 5.98% (inactive) |
| CC1=NOC(=O)/C1=C\c1ccccc1 | -18.4% (inactive) |
| CCn1c(SCc2ccc(C)cc2)nnc1-c1nn(-c2ccccc2)ccc1=O | 28.9% (inactive) |
| Cc1onc(-c2ccccc2)c1C(=O)N=C(N)c1ccc(Cl)cc1 | 6.38% (inactive) |
| CCOc1ccccc1C1CC(c2cccc(NS(C)(=O)=O)c2)=NN1C(=O)c1ccccc1 (configuration not stated) | -2.91% (inactive) |
| O=S(=O)(c1ccccc1)N1CN(Cc2ccc(F)cc2)c2nc3ccccc3nc21 | 3.85% (inactive) |
| O=C1CC(Cc2ccc(Cl)cc2)C(=O)N1c1cc(Cl)ccn1 (configuration not stated) | 7.86% (inactive) |
| CC1=NNC(=O)C1CC(=O)N/N=C/c1ccncc1 (configuration not stated) | 9.24% (inactive) |
| Cc1ccsc1C(=O)OCC(=O)c1cc(C)n(CC2CCCO2)c1C (configuration not stated) | 77.8% (active) |
| COc1ccccc1Cn1c(CO)nc2ccccc21 | 6.99% (inactive) |
| CC(Sc1nc2c([nH]c3ccccc32)c(=O)n1C)c1ccccc1 (configuration not stated) | 94.8% (active) |
| CCCc1ccc(-c2csc(NC(=O)Cc3cccs3)n2)cc1 | 12.1% (inactive) |
